Screens from PubChem BioAssay.
This is a sample that favours compounds with a hit; in the whole collection about 2.4% have one here.
D2 ag-1 – agonists of human D2 dopamine receptor; P14416; HEK293 T-REx D2 cells, calcium flux agonist mode; activation, % at 2 µM; 0.53% of 340,000 active; AID 485358;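 active = activation over 3 SD above normal in the single-dose calcium agonist read, cut at about 30% in these data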; also: 0% is about no effect
Target sequence (P14416 whole entry, looked up): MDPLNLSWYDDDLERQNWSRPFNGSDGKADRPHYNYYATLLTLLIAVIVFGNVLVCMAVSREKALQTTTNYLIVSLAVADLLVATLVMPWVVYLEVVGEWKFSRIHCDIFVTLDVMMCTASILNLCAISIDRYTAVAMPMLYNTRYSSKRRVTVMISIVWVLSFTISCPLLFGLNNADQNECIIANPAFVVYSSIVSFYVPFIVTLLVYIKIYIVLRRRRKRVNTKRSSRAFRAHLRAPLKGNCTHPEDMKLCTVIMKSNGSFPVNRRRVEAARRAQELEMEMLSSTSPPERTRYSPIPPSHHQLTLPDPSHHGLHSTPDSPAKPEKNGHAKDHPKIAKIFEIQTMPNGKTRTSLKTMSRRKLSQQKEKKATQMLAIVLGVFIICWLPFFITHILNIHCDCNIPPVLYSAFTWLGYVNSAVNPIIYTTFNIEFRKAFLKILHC
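Calcium-flux readout, 1 cycle/sec over 180 s following compound pin transfer, in inducible HEK293 Trex D2 cells (force-coupled); dopamine controls included. Positive calcium responses during this window marked compounds as potential agonists.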
D2 PAM-1 – positively modulates the human D2 dopamine receptor allosterically. 0.34% of 340,000 active. P14416. potentiation, % at 10 µM. HEK293 T-REx D2, calcium flux, EC20 dopamine potentiation;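 active = potentiation over 3 SD above the plate norm, cut at about 30% in these data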; also: 0% is about no effect
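Tetracycline-induced HEK293 T-REx cells force-coupled to calcium signalling expressed D2; compounds were pin-added after a 10 s baseline, read kinetically 180 s, then an EC20 dopamine challenge followed with a further 180 s calcium read.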
D2 ag-2 – agonists of human D2 dopamine receptor (beta-arrestin); P14416; DiscoveRx PathHunter D2 beta-arrestin, luminescence, 90 min; 100% = 57 uM dopamine signal; activation, % (concentration not given with the values); 0.084% of 360,000 active; in the data active = activation above about 40%; inconclusive = between about 15% and that limit
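Agonist mode: compounds alone added to overnight-plated D2 PathHunter cells for 90 min at 37 C, with 57 uM final dopamine (EC100) defining full response. Beta-arrestin recruitment detected by chemiluminescent reagent, read after 1 h at ambient temperature.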
D2 PAM-2 – potentiates the human D2 dopamine receptor allosterically | AID 624464 | P14416 | potentiation, % (test concentration not listed) | 0.23% of 360,000 active | DiscoveRx D2 beta-arrestin cells, luminescence, 90 min; 100% = 57 uM dopamine signal; in the data active = potentiation above about 50%; inconclusive = mostly about 30% to 49%
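PathHunter beta-arrestin assay in DiscoveRx D2 cells. Compounds were added with an EC20 of dopamine (50 nM final) for 90 min at 37 deg C. Luminescence was read 1 h after detection reagent, with 57 uM dopamine as the EC100 control.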
D2 antag – D2 dopamine receptor (human) antagonism | 2% of 340,000 active | inhibition, % at 10 µM | AID 485344 | HEK293 TREx D2 cells, calcium flux, dopamine EC80 | P14416; in the data active = inhibition above about 30%; inactive = below that, where a call was filed; also: 0% is about no effect
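In this primary screen, negative modulation is detected by tracking calcium flux after an EC80 dopamine challenge in inducible HEK293 T-REx D2 cells preexposed to test compound for 180 s.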
D3 arrestin ag – confirmation of human D3 dopamine receptor agonists, beta-arrestin. shares compounds with D2 ag-1. 4% of 2,300 active. DiscoveRx D3 beta-arrestin cells, luminescence, 90 min. Potency, µM (highest dose often 76.9 µM), inactives show at the highest dose activation, usual class: activators. AID 720506;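 also: potency is read from the fitted curve at half-maximal effect; 100% = dopamine control response; nearly all actives have a fitted effect of over 70% in size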
D2 ag-3 – D2 receptor agonism, beta-arrestin counterscreen | shares compounds with D2 ag-1 | DiscoveRx PathHunter D2 beta-arrestin, luminescence, 90 min; response scale: percent relative to full dopamine signal | Potency, µM (top dose mostly 76.9 µM), inactives show top-dose activation, actives largely listed as activators | 5.9% of 2,300 active | AID 720507; also: potency is read from the fitted curve at half-maximal effect; % of control where 0% means no effect; nearly all actives have a fitted effect of over 70% in size
An asterisk follows results filed as active. Unless noted, calls follow the shape of the dose curve; as a rule, active = well fitted activation curve with a large enough effect; inconclusive = small, poorly fitted or top-dose-only effect; inactive = flat fitted curve, though single readings scatter.

What do the screens show for `Cc1oc2ncn(C)c(=O)c2c1C(=O)N(C)c1ccccc1F`?
D2 PAM-1: -2

Results for Cc1cc(OCC(=O)Nc2ncn[nH]2)ccc1Cl ?
D2 ag-1: 0; D2 PAM-1: 7; D2 ag-2: 0; D2 PAM-2: -6; D2 antag: -24; D3 arrestin ag: -6%; D2 ag-3: -6%

How did O=S(=O)(Cc1ccccc1)N1CCC(N2CCN(c3ccccc3)CC2)CC1 do in these assays?
D2 ag-1: 83*; D2 PAM-1: -19; D2 ag-2: inconclusive; D2 PAM-2: -4; D2 antag: 89*; D3 arrestin ag: inconclusive; D2 ag-3: inconclusive

How did CC(C)(C)C(=O)Nc1ccc(F)cc1[N+](=O)[O-] do in these assays?
D2 ag-1: 32*; D2 PAM-1: -2; D2 ag-2: -3; D2 PAM-2: -13; D2 antag: 7; D3 arrestin ag: inconclusive; D2 ag-3: 1%

Results for CCN1C(C(=O)Nc2cc(C)on2)=C(O)c2ccccc2S1(=O)=O ?
D2 ag-1: 38*; D2 PAM-1: 4; D2 ag-2: -2; D2 PAM-2: -1; D2 antag: 14; D3 arrestin ag: 3%; D2 ag-3: 12%

Results for COc1ccccc1CNC(=O)COC(=O)c1ccc(N2CCCC2=O)cc1 ?
D2 ag-1: 2; D2 PAM-1: -18; D2 ag-2: -2; D2 PAM-2: -3; D2 antag: 12; D3 arrestin ag: 11%; D2 ag-3: 2%

Results for Cc1cc(C)c(NC(=O)Cn2c(=O)n(-c3ccc(F)cc3)c(=O)c3c(C)c(C(=O)N(C)C)sc32)c(C)c1 ?
D2 ag-1: 0; D2 PAM-1: 2

How did OC(COc1ccc(Br)cc1)CN1CCN(c2ccccc2)CC1 (stereo unspecified) do in these assays?
D2 ag-1: 61*; D2 PAM-1: -18; D2 ag-2: -3; D2 PAM-2: -14; D2 antag: 81*; D3 arrestin ag: inconclusive; D2 ag-3: inconclusive

Results for CC(=O)N1c2ccc(S(=O)(=O)Nc3ccc(Cl)cc3C)cc2CC1C (stereo unspecified) ?
D2 ag-1: 0; D2 PAM-1: -1

How did NC(=O)c1nsc(C(=O)N(c2ccccc2)C(C(=O)NCc2ccc(F)cc2)c2ccc(O)cc2)c1N (stereo unspecified) do in these assays?
D2 ag-1: 6; D2 PAM-1: 5; D2 ag-2: 4; D2 PAM-2: 23; D2 antag: 57*; D3 arrestin ag: 2%; D2 ag-3: -1%

Results for CC(=O)c1ccc(OC(C)C(=O)OCC(=O)NCCc2ccccc2)cc1 (stereo unspecified) ?
D2 ag-1: 0; D2 PAM-1: 7; D2 ag-2: 1; D2 PAM-2: 7; D2 antag: 18; D3 arrestin ag: 2%; D2 ag-3: -1%

Results for COc1ccc(OC)c(CNC(=O)CCCn2nc(C)c3c(C)n(-c4ccc(C)cc4)nc3c2=O)c1 ?
D2 PAM-1: 0

What do the screens show for `Nc1nc2c(s1)CCCCCCCCCC2`?
D2 ag-1: 0; D2 PAM-1: 6; D2 ag-2: 0; D2 PAM-2: 1; D2 antag: 6

What do the screens show for `NNC(=O)CN1C(c2ccc(Cl)cc2)=Nc2ccc(Br)cc2C1c1ccccc1` (stereo unspecified)?
D2 ag-1: 0; D2 PAM-1: -27; D2 ag-2: -2; D2 PAM-2: -32

Results for Cc1nc2c([nH]1)C1(CCN(Cc3ccccc3)CC1)C(C#N)=C(N)O2 ?
D2 ag-1: 71*; D2 PAM-1: -36; D2 ag-2: inconclusive; D2 PAM-2: 8; D2 antag: 60*; D3 arrestin ag: 8%; D2 ag-3: 10%

What do the screens show for `O=C(NCC(c1ccco1)N1CCN(c2ccccc2)CC1)C(=O)NC1CC1` (stereo unspecified)?
D2 ag-1: 13; D2 PAM-1: 1; D2 ag-2: 13; D2 PAM-2: inconclusive; D2 antag: 20; D3 arrestin ag: inconclusive; D2 ag-3: inconclusive

Results for COc1cccc(C2=CC(=O)C[C@H](c3ccc(F)cc3)C2)c1 ?
D2 ag-1: -1; D2 PAM-1: 12; D2 ag-2: -3; D2 PAM-2: -9; D2 antag: 3; D3 arrestin ag: -10%; D2 ag-3: -3%

How did Cn1cccc1-c1cc2n(n1)CCC(=O)N2CCCC(=O)NCc1cccc(Cl)c1 do in these assays?
D2 ag-1: -1; D2 PAM-1: 6

What do the screens show for `O=C(NC1CCCC1)c1ccc(CS(=O)(=O)Cc2ccccc2F)o1`?
D2 ag-1: 0; D2 PAM-1: -9; D2 ag-2: 2; D2 PAM-2: -6; D2 antag: -6

What do the screens show for `COc1ccccc1NC(=S)N1CCN(c2ccccn2)CC1`?
D2 ag-2: 1; D2 PAM-2: -9; D3 arrestin ag: -2%; D2 ag-3: 6%

Results for Cc1ccc(-n2nc(C)c(C(=O)NCCCN3CCN(c4ccccc4F)CC3)c2-n2cccc2)cc1 ?
D2 ag-1: 0; D2 PAM-1: 0

What do the screens show for `CCNc1nc(N)nc(Oc2ccc(OCC(=O)OC)nn2)n1`?
D2 ag-1: 1; D2 PAM-1: 9

How did CC1(C)C(C=C(Cl)Cl)C1C(=O)N1CCN(Cc2ccccc2)CC1 (stereo unspecified) do in these assays?
D2 ag-1: 70*; D2 PAM-1: -23; D2 ag-2: inconclusive; D2 PAM-2: inconclusive; D2 antag: 78*; D3 arrestin ag: inconclusive; D2 ag-3: 18µM*

Results for O=C(CN1CCN(c2ncccn2)CC1)NCc1ccccc1 ?
D2 ag-1: 50*; D2 PAM-1: -17; D2 ag-2: 9; D2 PAM-2: -3; D2 antag: 8; D3 arrestin ag: 21%; D2 ag-3: 16%

How did CC(C)OCCCn1c(=O)c2ccccc2n2c(-c3ccc(F)c(F)c3)nnc12 do in these assays?
D2 ag-1: -1; D2 PAM-1: 7

How did COc1ccccc1NC(=O)Nc1ccc(N2CCOCC2)cc1 do in these assays?
D2 ag-1: 0; D2 PAM-1: -23; D2 ag-2: -2; D2 PAM-2: -4; D2 antag: 4
